S aureus helic – S. aureus DNA helicase inhibition; purified S. aureus helicase, fluorescence unwinding assay; inhibition, % (no concentration beside the values); 120,000 tested, 0.05% active; AID 485395; in the data active means inhibition above about 25%, passing the limit was not always enough
Sa growth inh – inhibitors of Staphylococcus aureus growth at 42 °C; S. aureus RN4220 growth, OD600, 20 h; active compounds read low; relative growth, % (concentration not given with the values); 170,000 tested, 0.53% active;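 active means relative growth at most 50% at the other temperature and 20+ points below 30 °C, or under 10% at both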
A number is an active result; – = inactive; · = no result given. Shown are actives, neighbours in structure and some others; about 0.52% of the full set was active somewhere.

SMILES | S aureus helic | Sa growth inh
Cc1cc(C(F)(F)F)nc2c(Br)c(C(C)(C)C)nn12 | · | –
O=C(CN1C(=O)c2ccccc2C1=O)Oc1cccc2cccnc12 | – | 0.8
CCN(C(=O)CSc1nnc(C)s1)c1ccccc1 | – | –
COc1ccc(CCNC(=O)CSc2nc3nc(C)c(Cc4ccc(C)cc4)c(C)n3n2)cc1OC | · | –
COc1ccccc1OCCn1c(NC(=O)c2ccccc2)nc2ccccc21 | · | –
COc1ccc(CCN2CC(O)=C(c3nc4ccccc4c(=O)[nH]3)C2=N)cc1OC | – | –
CCOC(=O)c1noc2ncn(Cc3ccc([N+](=O)[O-])cc3)c(=O)c12 | · | –
O=C1NN(c2ccccc2)C(=O)/C1=C/c1ccc(SC2CCCCC2)o1 | – | –
C=CCN(CC=C)S(=O)(=O)c1ccc(C(=O)Nc2nnc(-c3ccc(OC)cc3)o2)cc1 | – | –
CC(=NCCc1ccccc1)C1CCOC1=O (configuration not stated) | · | –
Cc1c(C(=O)NCCCN2CCOCC2)cc(-c2ccccc2)n1-c1ccccc1 | · | –
Cc1ccc(O)cc1 | · | –
O=C(NCSCc1cccc(C(F)(F)F)c1)Nc1ccc(F)c(Cl)c1 | · | 9.0
CC(C)(O)C1Cc2cc(/C=C/C(=O)O)c(O)cc2O1 (configuration not stated) | – | –
CC1c2cccc(O)c2CC2=C(O)C3(O)C(O)=C(C(N)=O)C(=O)C(N(C)C)C3C(O)C21 (configuration not stated) | – | –
Cc1cccc(Cn2nnc3c(=O)[nH]c(C4CCCN(C(=O)c5ccccc5Cl)C4)nc32)c1 (configuration not stated) | · | –
Cc1cc(C)nc(SCC(=O)OCC(=O)Nc2sccc2C#N)n1 | – | –
O=C1/C(=C/c2ccncc2)CCC/C1=C\c1ccncc1 | – | -0.2
O=C1C=CC(=O)N1CCc1ccc(Cl)cc1 | – | 9.7
CC1(C)C(C(=O)O)N2C(=O)CC2S1(=O)=O (configuration not stated) | – | 27
Cc1ccc(S(=O)(=O)c2nc(-c3ccccc3)oc2S(=O)(=O)c2ccc(C)cc2)cc1 | – | –
CCc1c(C)sc2c1CCN(Cc1ccccc1F)C2c1ccccc1 (configuration not stated) | · | -1.3
NC(=O)N/N=C/c1ccc(-c2ccc(SC(F)F)cc2)o1 | – | –
CN1C(=O)CC(=O)N(C)c2cc(S(=O)(=O)N(C)Cc3ccccc3)ccc21 | · | -1.7
COc1cccc(NC(=O)CSc2cn(CC(=O)N3CCOCC3)c3ccccc23)c1 | – | –
SMILES | S aureus helic | Sa growth inh
Oc1ccccc1C1CC(c2cccc(Br)c2)=NC(c2ccc(Br)cc2)N1 (configuration not stated) | – | –
CCOC(=O)c1cccc2c1-c1ccccc1/C2=N/O | – | 44
COc1ccc(C(c2ccc3cccnc3c2O)N2CCCC2)cc1 (configuration not stated) | – | –
CCS(=O)(=O)N1CCN=C1SCc1ccc(Cl)cc1Cl | – | ·
CCOC(=O)/C(C#N)=N/Nc1ccc(SC(F)F)cc1 | – | –
N#C/C(=C/c1ccccc1)c1cccc(C#N)c1 | – | –
COc1cccc(-n2nnnc2S(=O)(=O)Cc2ccccc2)c1 | – | -1.1
O=C(Cc1ccc(F)cc1)N1CCC(c2nc3c(nnn3Cc3ccc(Cl)cc3)c(=O)[nH]2)CC1 | · | 6.4
CCCCS(=O)(=O)c1oc(-c2ccc(F)cc2)nc1S(=O)(=O)c1ccc(C)cc1 | · | 4.8
Cc1ccc(NC(=O)C(=O)NCc2ccco2)cc1 | · | –
O=C(Nc1ccc(OC(F)(F)F)cc1)Oc1ccccc1N1CCOCC1 | · | 3.7
Cc1ccc(C2=NC(c3ccc(F)cc3)=Nc3ccc(Cl)cc3N2)o1 | – | –
CCCCC(=O)N1CC(=O)Nc2ccc(C)cc2C1c1ccccc1 (configuration not stated) | – | ·
CC(C)(C)NC(=O)C12CC3CCC(CC(C3)C1)C2 | – | –
O=C1C=C2N(c3ccccc3)CCOC2(O)c2ccccc21 (configuration not stated) | – | 4.8
CCN(c1ccccc1)S(=O)(=O)c1ccc(Cl)cc1 | – | –
Nc1nc(SC#CC(F)(F)F)ns1 | – | -0.6
Fc1ccc(Nc2nc3ccccc3nc2Nc2ccc(F)cc2)cc1 | – | -0.4
O=c1c2c(nc3cc(-c4ccccc4)[nH]n13)CCC2 | – | –
Oc1c(Cl)cc(Cl)c2cccnc12 | · | –
O=C1c2ccccc2-c2nc3ccccc3nc21 | – | 5.6
S=C(Nc1ccc(Cl)c(Cl)c1)NC1CCCC1 | · | 1.3
Cc1c(Cl)sn(-c2ccc(Cl)cc2)c1=O | – | -1.2
Cc1ccccc1NC(=O)/C=C\C(N)=O | – | -0.5
CSc1nc2scc(-c3cccs3)c2c(=O)n1CC(C)C | – | –
SMILES | S aureus helic | Sa growth inh
CC(=O)Nc1ccc(S(=O)(=O)N2CCC(C)CC2)cc1 | – | –
Cn1ccnc1SCc1cc(=O)c(OC(=O)c2ccccc2)co1 | – | –
CC(=O)Nc1cc(C(=O)NCCN2C(C)CCCC2C)ccc1Sc1ccc(C)cc1 (configuration not stated) | – | –
O=C(c1ccccc1)N1CCCC(c2nc3c(nnn3Cc3ccc(F)cc3F)c(=O)[nH]2)C1 (configuration not stated) | · | –
Cc1nc2ccc(NC(=O)COCC(=O)O)cc2nc1C | – | –
Cc1noc(C)c1C(=O)Nc1nnc(SCC(=O)O)s1 | – | –
CCc1ccc(C(=O)Nc2ccc(S(N)(=O)=O)cc2)cc1 | · | –
CN(C)c1ccc(C=Nc2ccc(C(=O)O)cc2)cc1 | – | –
Cc1ccc(C=Nc2ccc(N=Cc3ccc(C)s3)cc2)s1 | – | –
CCOc1ccc(-c2cc3ccccn3c2)cc1 | – | ·
NC(=O)NC(=O)c1nc2nonc2[nH]c1=O | – | –
Cc1ccc2cnn(CC(=O)NC3CCCCC3)c2c1 | – | –
Cc1cccc(CS(=O)(=O)c2ncc(Cl)c(C(=O)Nc3nnc(C(C)C)s3)n2)c1 | · | 5.0
Cc1oc2c(c1C(=O)NC1CCCCC1)C(=O)c1ccccc1C2=O | – | 8.8
Cc1ccc(-c2[nH]c3ccccc3c2SCCN)cc1 | – | ·
O=C(c1ccco1)N1CCN(C(=O)c2sc3ccccc3c2Cl)CC1 | · | –
CCOC(=O)c1ccccc1NC(=O)N1CCc2c(sc(C)c2CC)C1c1ccccc1 (configuration not stated) | · | –
CC(=O)OC(C(=O)NCc1ccc2c(c1)OCO2)c1ccccc1Cl (configuration not stated) | – | –
CC(C)CNC(=O)c1ccccc1S(=O)(=O)N1CCCCC1 | – | 49
Oc1c(C(c2ccc(C(F)(F)F)cc2)N2CCCC2)ccc2cccnc12 (configuration not stated) | – | 1.1
O=C(O)c1cn(C2CC2)c2cc(N3CCN(C(=S)S)CC3)c(F)cc2c1=O | – | -0.9
CN1CCN(c2ccc(Nc3ccnc4cc(Cl)ccc34)cc2Cl)CC1 | – | –
CCC(OC(=O)CN1C(=O)c2ccccc2C1=O)C(=O)Nc1sc2c(c1C#N)CCCC2 (configuration not stated) | – | –
Cc1ccc(CNC(=O)Cn2sc3nc(C)cc(C)c3c2=O)cc1 | – | –
CC(C)CC(C(=O)n1nnc2ccccc21)N1C(=O)c2ccccc2C1=O (configuration not stated) | – | –
SMILES | S aureus helic | Sa growth inh
CN1C(=O)c2ccccc2N(C)C1c1ccc(F)cc1 (configuration not stated) | – | –
Cc1sc2nc(SCC(=O)NC3CCCCC3)[nH]c(=O)c2c1C | – | –
COc1cccc2c1CCN(Cc1cccc(C)c1)C2=O | – | 5.1
CC(=O)N1N=C(c2ccncc2)OC1(C)C | – | –
O=C(c1ccccc1)N1CCOc2ccccc21 | – | –
Cc1nc(-c2ccc3[nH]c(=O)oc3c2)cs1 | – | -1.1
COc1ccccc1NC(=O)CC(O)(C(F)(F)F)C(F)(F)F | – | –
Cc1sc2nc[nH]c(=S)c2c1-c1ccccc1 | – | -0.5
COc1ccc(S(=O)(=O)N2CC=C(c3c(C)n(CC(=O)N4CCCC4)c4ccccc34)CC2)cc1OC | – | –

High-throughput results deposited in PubChem by ICCB-Longwood Screening Facility, Harvard Medical School.
